Tg IFNy HTS: T. gondii growth inhibition with IFN-gamma, primary screen, cell-based; Toxoplasma gondii growth in IFN-gamma-treated host cells; stronger effect = lower value; 3.8% of 69,000 active; activity change, negative = inhibition, % (test concentration not listed); in the data active = activity change below about -70%, passing the limit was not always enough;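 note: host cells are HeLa cells infected with Toxoplasma gondii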
Starred values were filed as active, the others as inactive; ! = a repeat was not active. Shown is part of a subset that was picked to be rich in hits.

SMILES | Tg IFNy HTS
CCOc1cccc(CC(=O)N2CCc3c([nH]c4ccccc34)C2c2cccnc2)c1OCC (centres undefined) | 11
COc1ccccc1-c1nc(Cc2noc(-c3ccccn3)n2)c(C)o1 | 28
CC(C)CC(=O)Nc1ccc2oc(-c3ccncc3)nc2c1 | 99
COC(=O)c1cc(CN2CCN(Cc3cccc(F)c3)CC2)cs1 | 0
COc1ccccc1/C=C/c1nn2c(COc3ccc(F)cc3)nnc2s1 | -91*
C=CCNC1CCCC1(CC=C)C(=O)OCC (centres undefined) | 38
OCCCCn1cnc(-c2ccccc2)c1-c1ccc2cccc(Cl)c2n1 | -88*
CCOc1ccc2nc(SCC)[nH]c2c1 | 54
C[C@@H]1CN([C@@H](C)CO)C(=O)Cc2cc(NS(=O)(=O)c3ccc(Cl)cc3)ccc2O[C@@H]1CN(C)C(=O)Nc1ccc(C(F)(F)F)cc1 | -79*
O=C(Nc1ccc(-c2ocnc2C(=O)N2CCCC2)cc1)c1cccs1 | -26
Cc1ccc(CN2CCC3(CCCN(Cc4nccs4)C3)C2)o1 (centres undefined) | 102
CCOc1ccc(C(=O)NCCc2csc(-c3ccc(OC)cc3)n2)cc1 | 38
CC(=O)N1CC(=O)N(c2ccccc2)CC12CCN(C(=O)C1CCOCC1)C2 (centres undefined) | 3
CCCCN(C)C(=O)c1ccc(-c2nc(CN3CCN(c4ccccc4)CC3)c(C)o2)cc1 | -32
COc1ccc(OC)c(-c2cc(C(=O)NC(C)c3ccc4c(c3)CCC4)[nH]n2)c1 (centres undefined) | 75
Cc1ccc(-c2nc(C(=O)Nc3cc(C)on3)c3n2CCCCC3)cc1 | -110*
COCCN1CCO[C@H]2CN(S(=O)(=O)c3ccccc3)CC[C@@H]2C1 | -7
CC(NC(=O)c1cc(-c2ccc(F)cc2)no1)c1nc2ccccc2n1C(C)C (centres undefined) | -10
CCN(CC)C(=O)CN1C(=O)N2CCCN=C2c2ccc(Cl)cc21 | 7
CO[C@@H]1CO[C@@]2(CCCN(C(=O)c3ccncn3)C2)C1 | -48
CCCNC(=O)N(C)C[C@H]1Oc2cc(C#C[C@@H](C)O)ccc2S(=O)(=O)N([C@@H](C)CO)C[C@@H]1C | 12
CCCCCCCCc1ccc(CCC(N)(CO)CO)cc1 | -82*!
Cc1ccc(C)n1CCN1CCN(C(=O)c2cccc(C(F)(F)F)c2)CC1 | -50
CC(C)OC(=O)c1ccc(NC(=O)c2cncc(Br)c2)cc1 | 40
Nc1nc(=S)c2[nH]cnc2[nH]1 | -87*
SMILES | Tg IFNy HTS
COc1cc(-c2nc3ccccc3n2C)cc(OC)c1OC | 2
O=C(Cn1ncc2c(N3CCN(c4ccccn4)CC3)ncnc21)Nc1ccccc1F | -31
N#Cc1c(N)nc(Sc2ccc(Cl)cc2)c(C#N)c1-c1ccccc1 | -92*
Cc1ncnc2c1CCN(C(=O)NC1CCCC1)CC2 | 13
Cc1nc(C(C)C)ncc1C(=O)N1CCC2(CN(C)C(=O)O2)C1 (centres undefined) | -57
O=C1N(Cc2cccnc2)C(=O)C2(CCN(Cc3cc4ccccc4o3)CC2)N1CCc1ccccc1 | -86*
Cc1noc(CN(C)Cc2cc3cc4c(cc3[nH]c2=O)CCC4)n1 | -5
CCOc1ccc(CC(=O)NCCc2sc(-c3cccc(F)c3)nc2C)cc1 | -44
Cc1ccc(-c2ccc(S(C)(=O)=O)cc2)cn1 | -4
c1ccc2c(c1)CC1(CCCCC1)n1nnnc1-2 | 28
Cc1onc(-c2ccccc2)c1C(=O)Oc1ccccc1N1CCOCC1 | -18
Cc1ccc(CNCc2cccnc2)o1 | 7
Cc1ccsc1C(=O)N1C[C@H](Oc2cccnc2)[C@@H]2OCCC[C@@H]21 | -52
Cn1cc(-c2[nH]c3cc(NC(=O)[C@H](N)C4CCCCC4)cc4c3c2C=NNC4=O)cn1 | -78*
COc1ccc(Oc2ccc(NC(=O)C3C4CC5OC(=O)C3C5C4)cc2)cc1 (centres undefined) | -7
CCN1c2cc(C)ccc2-n2cccc2C12CCN(C(=O)Nc1cc(C)cc(C)c1)CC2 | -28
Fc1ccc(CN2CCO[C@H]3[C@H]2CC[C@H]3OCCCn2cccn2)cc1 | -94*
COc1ccc(-c2c(C#N)c(N)nc3c2CCc2ccccc2-3)cc1OC | -86*
Cc1cnn(Cc2nc(-c3ccc(NC(=O)C(C)(C)C)cc3)oc2C)c1 | 279
O=C(Nc1cccc(C(F)(F)F)c1)N1CCC2(CC1)Nc1ccccc1-n1cccc12 | 474
O=C(c1csc(-c2cccs2)n1)N1CC(=O)N(C2CCCCC2)CC(OCc2cccnc2)C1 (centres undefined) | -5
CCCc1ccc(-c2ccc(C(=O)N3CCCC(O)(CO)CC3)cc2)cc1 (centres undefined) | -4
CN1CCC2(CCCN(C(=O)C3(S(=O)(=O)c4ccccc4)CC3)C2)C1 (centres undefined) | 1
CNCc1ccccc1 | 9
N#Cc1cccc(NC2COC3(CCN(C(=O)NC4CC4)C3)C2)n1 (centres undefined) | -36

Bioassay records deposited in PubChem BioAssay by Broad Institute.
